Source: PubChem
Compounds with a hit are over-represented: about 19% of the library has one in this group of screens.
HT1080NT lethal – kills 2HG-producing HT-1080-NT fibrosarcoma cells; HT-1080-NT fibrosarcoma viability, CellTiter-Glo ATP luminescence, 48 h; Potency, µM (top dose mostly 46.1 µM), actives largely listed as cytotoxic; 1.6% of 360,000 active; AID 686970;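 note: NT is the 2HG producing partner of a matched IDH1 knockdown line; nearly all actives have a fitted effect of over 55% in size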
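HT-1080-NT fibrosarcoma cells (2HG-overproducing), 750 cells/well in RPMI with 5% FBS, dosed after 2 h and incubated 48 h at 37C. CellTiter-Glo luminescence normalized to DMSO and no-cell wells; concentration-response curves fitted and classed.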
TDP1 cell CPT – growth inhibition of DT40 Tdp1-/-;hTDP1 cells with camptothecin (screen for TDP1 inhibitors) | chicken DT40 Tdp1-/-;hTDP1 cells + 20 nM CPT, ATP luminescence, 48 h | Potency, µM (titrated, usually from 46.2 µM), usual class: inhibitors | 12% of 420,000 active | AID 686979; note: nearly all actives have a fitted effect of over 55% in size
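Chicken DT40 Tdp1-/- cells complemented with human TDP1, 400 cells/well, exposed to compounds plus 20 nM camptothecin for at least 48 h at 37 C; viability read as ATP content by CellTiter-Glo luminescence.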
HT1080 IDH1KD tx – HT-1080 IDH1 knockdown cell toxicity (counter line). AID 686971. HT-1080 IDH1 knockdown viability, ATP luminescence, 48 h. Potency, µM (doses to about 46.1 µM), usual class: cytotoxic. 2% of 360,000 active
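Using the IDH1-knockdown HT-1080 line run in the same batch and compound series as the NT line, viability after 48 h at 37 °C was determined by CellTiter-Glo luminescence and expressed as % activity.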
DT40 TDP1 no CPT – qHTS for Inhibitors of human tyrosyl-DNA phosphodiesterase 1 (TDP1): qHTS in cells in absence of CPT | DT40 Tdp1-/- hTDP1 cells, no CPT, ATP luminescence, 48 h | Potency, µM (series often up to 46.2 µM), usual class: inhibitors | 15% of 420,000 active | AID 686978, 2013; note: nearly all actives have a fitted effect of over 55% in size
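Chicken DT40 Tdp1-/- cells complemented with human TDP1, screened without camptothecin (DMSO vehicle only), 400 cells/well. Compounds pin-transferred, cells incubated at 37 °C for at least 48 hr. Growth read as ATP-dependent luminescence (CellTiter-Glo, 30 min at RT).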
KB-V1 MDR tox – kills drug-selected multidrug resistant KB-V1 cells; 3.4% of 400,000 active; KB-V1 MDR cells viability, CellTiter-Glo, 72 h; Potency, µM (series often up to 46.1 µM), hits mostly cytotoxic; note: nearly all actives have a fitted effect of over 60% in size
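KB-V1, DMEM (no phenol red) + 10% FBS; cpd pin-transferred, titration series; 72 h, 37 degrees C; CellTiter-Glo, luminescence. Data normalized, curve-fit.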
KB-3-1 cytotox – KB-3-1 parental cell cytotoxicity; KB-3-1 viability, CellTiter-Glo ATP luminescence, 72 h; Potency, µM (top dose mostly 46.1 µM), hits mostly cytotoxic; 1.4% of 400,000 active; AID 1347075; note: nearly all actives have a fitted effect of over 60% in size
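Luminescent ATP read-out (CellTiter-Glo) measures survival of drug-naive KB-3-1 cells after 72 h compound exposure at 37 °C. Titration series was screened from lowest to highest concentration, with DMSO vehicle plates as background controls.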
Each line names hits and unclear results; the compound was inactive in the other large screens. Calls come from the whole dose curve; as a rule, active = well fitted curve in the direction sought with a large enough effect; inconclusive = small, poorly fitted or top-dose-only effect, or another doubt; inactive = no such curve, though single readings can be large; an effect the other way counts as inactive or inconclusive.

COCCCNC(=O)/C(C#N)=C/c1c(N2CCN(C)CC2)nc2ccccn2c1=O	none
COc1ccc(C(=O)c2ccc(OC)cc2OC)cc1	HT1080NT lethal 23µM, HT1080 IDH1KD tx 12µM, DT40 TDP1 no CPT 5.8µM, KB-V1 MDR tox inconclusive, KB-3-1 cytotox 15µM
Cc1cc(F)ccc1NC(=O)C(c1ccccc1)N1Cc2ccccc2C1=O (stereo not given)	none (no result: HT1080NT lethal, HT1080 IDH1KD tx, KB-V1 MDR tox, KB-3-1 cytotox)
CC(C)C[C@H]1CN([C@@H](Cc2ccc(O)cc2)CN2CCC[C@@H]2CN2C(=S)NC[C@@H]2Cc2ccccc2)C(=S)N1CCc1ccccc1	TDP1 cell CPT 6.51µM, DT40 TDP1 no CPT 6.51µM, KB-V1 MDR tox inconclusive
CCOc1ccccc1CNC(=O)c1ccc(Cn2c(=O)c3cccn3c3cccnc32)cc1	none (no result: HT1080NT lethal, HT1080 IDH1KD tx, KB-V1 MDR tox, KB-3-1 cytotox)
CC(O)(CS(=O)(=O)Cc1ccccc1)C(=O)Nc1cccc(C(F)(F)F)c1 (stereo not given)	HT1080 IDH1KD tx inconclusive, KB-V1 MDR tox 14.6µM
COc1ccc(C2=NOC(Cn3c(Cc4ccc(Cl)cc4)nc4c3c(=O)n(C)c(=O)n4C)C2)cc1 (stereo not given)	TDP1 cell CPT 25.9µM, DT40 TDP1 no CPT 23.1µM, KB-V1 MDR tox inconclusive
O=c1[nH]c(CSc2ccccn2)nc2c1cnn2-c1ccccc1	TDP1 cell CPT inconclusive, DT40 TDP1 no CPT inconclusive, KB-V1 MDR tox 21µM
Cc1ccc(S(=O)(=O)N2CCC(C(=O)Nc3ccc(S(=O)(=O)N4CCCC4)cc3)CC2)cc1	TDP1 cell CPT inconclusive, DT40 TDP1 no CPT 14.6µM
CC(Sc1nc(C(C)(C)C)cc(-c2ccccc2)c1C#N)C(=O)Nc1ccccc1 (stereo not given)	TDP1 cell CPT inconclusive, DT40 TDP1 no CPT 29µM
Cc1ccccc1C(=O)NCCN1CCC(n2c(=O)[nH]c3ccccc32)CC1	TDP1 cell CPT inconclusive
COc1ccc2c(c1)c1nc3ccccc3nc1n2CCn1c(=O)oc2ccccc21	TDP1 cell CPT inconclusive, DT40 TDP1 no CPT inconclusive
CCN(CC)C(=O)[C@H]1C[C@H](CC(=O)NCCc2ccccn2)C(=O)N2CCc3c([nH]c4ccc(Cl)cc34)[C@]12C	TDP1 cell CPT inconclusive, DT40 TDP1 no CPT 20.6µM
COc1ccccc1-c1nc(C(=O)NCC2CCCO2)cc2c1[nH]c1ccccc12 (stereo not given)	TDP1 cell CPT 21µM, DT40 TDP1 no CPT 15µM
CCn1c(=S)sc2c(=O)n(CC(=O)Nc3cc(OC)ccc3OC)c(C)nc21	TDP1 cell CPT inconclusive, DT40 TDP1 no CPT 18µM
Cc1ccc(-n2c(C)c3c(C)nnc(C)c3c2C)cc1N	TDP1 cell CPT 20.6µM, DT40 TDP1 no CPT inconclusive
CCC(=O)N(Cc1cc2ccccc2[nH]c1=O)c1ccccc1OC	KB-V1 MDR tox inconclusive
C[C@H]1CN([C@@H](C)CO)S(=O)(=O)c2ccc(Br)cc2O[C@@H]1CN(C)C(=O)Cc1cccnc1	none
CC(C)N(Cc1ccccc1)C(=O)COC(=O)c1ccc(O)cc1	none
O=C(COC(=O)/C=C/c1ccc(OC(F)F)cc1)Nc1cccc(S(=O)(=O)N2CCOCC2)c1	TDP1 cell CPT inconclusive, DT40 TDP1 no CPT 21µM
COCCCNC(=O)c1ccc(Cn2c(=O)c3ccccc3n(CC(=O)Nc3c(C)cccc3C)c2=O)cc1	TDP1 cell CPT inconclusive (no result: HT1080NT lethal, HT1080 IDH1KD tx)
Cc1sc2nc(CSC(C)C(=O)Nc3cc(S(C)(=O)=O)ccc3Cl)[nH]c(=O)c2c1C (stereo not given)	none
O=C(Nc1c(S(=O)(=O)c2ccc(Cl)cc2)csc1Br)c1ccccc1Cl	none
O=C(CSc1nc2ccccc2c(=O)[nH]1)Nc1ccc(N2CCOCC2)cc1	TDP1 cell CPT 16.4µM
Cc1ccccc1OC1C(=O)N(CC2CCCO2)C1c1ccc2c(c1)OCO2 (stereo not given)	TDP1 cell CPT 14.6µM, DT40 TDP1 no CPT 13µM
COc1ccccc1-n1cnc2c(c1=O)c1nc3ccccc3nc1n2-c1ccc(C)cc1	TDP1 cell CPT inconclusive, DT40 TDP1 no CPT inconclusive, KB-V1 MDR tox inconclusive
Cn1c(=O)n(C)c2cc(NS(=O)(=O)c3ccc(F)cc3)c(NCc3ccccc3)cc21	TDP1 cell CPT 9.2µM, DT40 TDP1 no CPT 15µM, KB-V1 MDR tox inconclusive (no result: HT1080NT lethal, HT1080 IDH1KD tx)
Cc1ccc(NC(=O)c2ccccc2NS(=O)(=O)c2ccc(F)cc2)cc1S(=O)(=O)N1CCCCC1	HT1080NT lethal inconclusive, TDP1 cell CPT 16µM, HT1080 IDH1KD tx inconclusive, DT40 TDP1 no CPT 12µM, KB-V1 MDR tox inconclusive, KB-3-1 cytotox inconclusive
CC(=O)Nc1cc(-c2cccc(F)c2)cn2c(-c3ccc(S(C)(=O)=O)cc3)cnc12	TDP1 cell CPT inconclusive, DT40 TDP1 no CPT 21µM
Cc1ccc(C(=O)Nc2nnc(-c3ccco3)o2)cc1	TDP1 cell CPT 23µM, DT40 TDP1 no CPT 23µM, KB-3-1 cytotox inconclusive
COc1ccc(NC(=O)CSCc2cnn(-c3ccccc3)c2-n2cccc2)cc1	TDP1 cell CPT inconclusive, DT40 TDP1 no CPT 16µM (no result: HT1080NT lethal, HT1080 IDH1KD tx, KB-V1 MDR tox, KB-3-1 cytotox)
Clc1ccc2c(c1)[C@H]1OCC[C@H]1[C@@H](c1ccco1)N2	DT40 TDP1 no CPT inconclusive
Cc1noc(C)c1COc1ccccc1C(=O)N(C)Cc1ccco1	TDP1 cell CPT inconclusive, DT40 TDP1 no CPT inconclusive
CCN(CCCNC(=O)Cn1ncc2c([nH]c3ccc(C)cc32)c1=O)c1ccccc1	none
CC(=O)c1ccc(N2CCN(C(=O)COc3ccccc3F)CC2)c(F)c1	TDP1 cell CPT inconclusive, DT40 TDP1 no CPT 23µM
C[C@@H]1CN([C@@H](C)CO)S(=O)(=O)c2ccc(Br)cc2O[C@H]1CN(C)C(=O)C1CCOCC1	none
O=C(NCCSc1ccc(Cl)cc1)c1ccco1	none
CC(=O)CSc1nnc(C(F)(F)F)n1C	none
CCCCNC(=O)C1C(c2ccc(OC)cc2)=Nc2ccccc2N1C(=O)c1ccncc1 (stereo not given)	TDP1 cell CPT 23µM, DT40 TDP1 no CPT 21µM, KB-V1 MDR tox inconclusive
CCc1nc2c(c(=O)[nH]1)C1(CCCC1)Cc1ccccc1-2	none
CC1=C(C(=O)Nc2ccc(C)cc2)C(c2ccccc2Cl)n2nnnc2N1 (stereo not given)	none (no result: HT1080NT lethal, HT1080 IDH1KD tx)
Cc1cccc(N2CCN(C(=O)Cn3c(=O)c4cccn4c4ccc(F)cc43)CC2)c1C	TDP1 cell CPT 21µM, DT40 TDP1 no CPT 10µM (no result: HT1080NT lethal, HT1080 IDH1KD tx, KB-V1 MDR tox, KB-3-1 cytotox)
Cc1ccc(C(c2sc3nc(-c4ccco4)nn3c2O)N2CCN(c3ccc(F)cc3)CC2)cc1 (stereo not given)	none (no result: HT1080NT lethal, HT1080 IDH1KD tx)
